Active and inactive are the calls of the source. Rule for the calls: active = hit-call score of the fitted dose curve at least 0.9, where 1 is the maximum; inactive = score below 0.9.
Test system: not listed separately
Assay: CCTE_Mundy_HCI_Cortical_NOG_BPCount: CCTE's Neurite Outgrowth Assay in rat cortical cells for Branch Point Count, Mundy Lab (AID 2284237)
Details: not given
Protocol: CCTE_Mundy_HCI_Cortical_NOG is a multiplexed, cell-based-readout assay that uses rat primary cortical cells with measurements taken at 50.33 hours after chemical dosing in a microplate: 96-well plate.CCTE_Mundy_HCI_Cortical_NOG_BPCount is one of four components of the CCTE_Mundy_HCI_Cortical_NOG assay. It measures neurite outgrowth related to the number of branch points using High Content Imaging of fluorescently labelled markers.[…] Using a type of morphology reporter, loss -of-signal activity can be used to understand developmental effects.
Exposure starts 2 hours post-plating by adding 10 ul of the working solution to 90 ul of media in the wells for a 1/10 dilution. Forty-eight hours after chemical treatment cells are fixed by direct addition of 100 ul of warm (37C) Dulbecco's phosphate buffered saline (DPBS) fixative solution containing 8% paraformaldehyde, 8% sucrose, and 0.1% of 3 mg/ml Hoechst 33342 into each well. Primary antibodies are prepared by dilution in Immunocytochemical Staining Buffer (ISB), 10X Dulbecco's PBS, 0.1% Saponin, 5% Bovine Serum Albumin, 0.5% NaN3 (Sodium Azide) and betaIII-tubulin (rabbit anti-betaIII-tubulin, 1:800) followed by Alexa Fluor-488 secondary (1:500) to label neuronal cell bodies and neurites. A Cellomics ArrayScan VTi HCS Reader is used for automated image acquisition and analysis of neurite outgrowth.

SMILES	outcome
CC1(C)S[C@@H]2[C@H](NC(=O)COc3ccccc3)C(=O)N2[C@H]1C(=O)O	inactive
N[C@H]1C(O)O[C@H](CO)[C@H](O)[C@@H]1O (stereo partly drawn)	inactive
Nc1ncn([C@@H]2O[C@H](CO)[C@@H](O)[C@H]2O)c(=O)n1	inactive

Read-out: Collagen III, COL3A1 (gene 1281)
Assay: BSK_MyoF_CollagenIII: BioMAP Diversity Plus: MyoF Assay for Collagen III Biomarker Activity (AID 2284239)
Details: primary human lung fibroblasts
Outline: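 ELISA read-out of collagen III from human lung fibroblasts after 24 h of chemical treatment. The DMSO control served as negative control and baseline, with values fitted in the positive direction.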

SMILES	outcome	AC50
c1ccc(-c2ccccn2)nc1	inactive	
C=CCOc1c(Br)cc(Br)cc1Br		26.2 µM (active)
CCCCNc1ccc(NCCCC)c2c1C(=O)c1ccccc1C2=O	inactive	
O=C(Nc1ccccc1SSc1ccccc1NC(=O)c1ccccc1)c1ccccc1	inactive	
CC(C)(c1cc(Br)c(OCCO)c(Br)c1)c1cc(Br)c(OCCO)c(Br)c1		7.69 µM (active)
CC1OC1C1CCC2(C)OC2C1 (stereo not drawn)	inactive	
N#[N+]c1ccc2c(S(=O)(=O)[O-])cccc2c1O	inactive	
CCCCC/C=C\C/C=C\CCCCCCCC(=O)OC		20 µM (active)
CCCCCCCCc1ccc(Nc2ccc(CCCCCCCC)cc2)cc1	inactive	
CCOc1nc(F)cc2nc(S(=O)(=O)Nc3c(Cl)cccc3C(=O)OC)nn12	inactive	
S=C(NC1CCCCC1)NC1CCCCC1	inactive	
O=C(Cl)c1cc(C(=O)Cl)cc(C(=O)Cl)c1		33.2 µM (active)
O=Nc1ccc(O)cc1	inactive	
C#CC1(O)CC[C@H]2[C@@H]3CCC4=CCCC[C@@H]4[C@H]3CC[C@@]21C (stereo partly drawn)		31.8 µM (active)
C=CC(=O)OCC(Br)CBr (stereo not drawn)		32.7 µM (active)
C/C=C\C/C=C/CCCCCCCCOC(C)=O	inactive	
CCCCCCCCCCCCCCCC[N+](C)(C)CC		0.967 µM (active)
CC(C)C(=O)C(C)C	inactive	
C=CC=CC=CCCCCC	inactive	
O=c1c2ccccc2oc2ccccc12	inactive	
C=CCOCC(O)CCl (stereo not drawn)	inactive	
COCc1c(C(C)C)nc(C(C)C)c(/C=C/[C@@H](O)C[C@@H](O)CC(=O)O)c1-c1ccc(F)cc1		0.867 µM (active)
CCO[Si](CCCN=C=O)(OCC)OCC	inactive	
c1ccc2c(c1)ccc1cc3c(ccc4ccccc43)cc12	inactive	
c1ccc2c(c1)ccc1ncccc12	inactive	
COc1ccc2nc(N)sc2c1	inactive	
CCCCC(CC)COC(=O)c1ccccc1O (stereo not drawn)	inactive	

Test system: not listed separately
Assay: CCTE_Mundy_HCI_hNP1_Casp3_7: CCTE's Caspase-Glo 3/7 Assay in human neuroprogenitor cells for Apoptosis, Mundy Lab (AID 2284240)
Details: not given
Outline: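 Apoptosis is scored by activated caspase-3/7 luminescence in WA09-derived neural progenitor cells, measured 26.5 h after chemical dosing. Values represent gain of signal relative to DMSO vehicle.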

SMILES	outcome	AC50
CC1(C)S[C@@H]2[C@H](NC(=O)COc3ccccc3)C(=O)N2[C@H]1C(=O)O	inactive	
N[C@H]1C(O)O[C@H](CO)[C@H](O)[C@@H]1O (stereo partly drawn)	inactive	
Nc1ncn([C@@H]2O[C@H](CO)[C@@H](O)[C@H]2O)c(=O)n1		5.45 µM (active)
